Assay results taken from the supplement of paper PMC9492666.
Structures can show the parent of a compound that is named as a salt.

Each compound was assayed on HCC1937 (assay: relative cell viability, compound alone, vs DMSO (fraction of DMSO control); higher = less growth inhibition). Details: 72 h.
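Further: viability read out with the CCK-8 kit in 96-well plates, screening a set of 303 compounds acting on lipid metabolism targets.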

Structure (SMILES)	relative cell viability
CC(C)(C)NC(=O)[C@H]1CC[C@H]2[C@@H]3CC[C@H]4NC(=O)C=C[C@]4(C)[C@H]3CC[C@]12C [Finasteride]	1.17
O=C(c1ccc(NS(=O)(=O)c2cccc3cccnc23)cc1)N1CCN(CC2CC2)CC1 [Mitapivat]	0.95
COc1cccc(CNc2ccc(S(=O)(=O)Nc3nc4ccccc4s3)cc2)c1O	1.01
O=C(Nc1ccc(C(O)(C(F)(F)F)C(F)(F)F)cc1)c1ccc(C(F)(F)F)cc1	0.54
Cc1cccc(Nc2cc(Cl)nc(SCC(=O)O)n2)c1C [Pirinixic Acid]	0.824
O=C(O)CCCc1cc2cc(Cl)ccc2n1S(=O)(=O)c1ccc2ncsc2c1 [Lanifibranor]	0.754
CC(c1cc2ccccc2s1)N(O)C(N)=O (centres undefined) [Zileuton]	1.21
Oc1ccc(/C=C/c2cc(O)cc(O)c2)cc1 [Resveratrol]	0.67
CC(C)=CCC[C@](C)(O)[C@H]1CC[C@]2(C)[C@@H]1[C@H](O)C[C@@H]1[C@@]3(C)CC[C@H](O)C(C)(C)[C@@H]3[C@@H](O)C[C@]12C [(20S)-Protopanaxatriol]	1.24
Fc1ccc(-c2c3cccc(C(F)(F)F)c3nn2Cc2ccc(F)cc2Cl)cc1	1.11
N=C(N)NC(=N)NCCc1ccccc1 [Phenformin hydrochloride]	0.76
COc1cc(N2CCN(C)CC2)ccc1Nc1ncc2c(n1)N(C1CCC1)C(=O)N(c1c(C)cccc1C)C2	0.817
O=S(=O)(Nc1ccc(C(O)(C(F)(F)F)C(F)(F)F)cc1)c1cccs1	1.1
Nn1nnc2ccccc21 [1-Aminobenzotriazole]	1.07
CS(=O)(=O)c1ccc(-c2nnc(/C=C/c3nnc(-c4ccc(C#N)cc4)o3)n2-c2ccccc2Cl)nc1	1.07
O=C(O)c1cc(F)c2nc(N3[C@@H]4CC[C@H]3C[C@@H](OCc3c(-c5ccccc5OC(F)(F)F)noc3C3CC3)C4)sc2c1 [Tropifexor]	1.05
Nc1cccc(S(=O)(=O)N2CCCN(S(=O)(=O)c3ccc4c(c3)OCCO4)CC2)c1	0.881

Structure (SMILES)	relative cell viability
C[C@H](CCCC(C)(C)O)[C@H]1CC[C@H]2[C@@H]3CC=C4C[C@@H](O)CC[C@]4(C)[C@H]3CC[C@]12C [25-Hydroxycholesterol]	0.982
CCOC(=O)c1c(NC(=O)CN2CCN(C(=O)c3ccco3)CC2)sc2c1CCC2	0.857
CN(C)C(=O)Nc1cccc(-c2ccc(N(C)C)cc2)c1 [Atglistatin]	0.661
O=C(CCCCc1ccc2c(c1)OCO2)N1CCCCC1	0.608
CCC(=O)Nc1cccc(Oc2nc(Nc3ccc(N4CCN(C)CC4)cc3OC)ncc2Cl)c1	0.48
N#Cc1c(O)c2c(-c3ccc(-c4ccccc4O)cc3)csc2[nH]c1=O	0.719
COc1cc(F)c(C(C)C)cc1-c1ccc(C(F)(F)F)cc1CN1C(=O)O[C@H](c2cc(C(F)(F)F)cc(C(F)(F)F)c2)[C@@H]1C [Anacetrapib]	0.72
OC[C@H]1O[C@@H](Oc2cc(O)cc(/C=C/c3ccc(O)cc3)c2)[C@H](O)[C@@H](O)[C@@H]1O [Polydatin]	1.07
O=C1c2cc(CO)cc(O)c2C(=O)c2c(O[C@@H]3O[C@H](CO)[C@@H](O)[C@H](O)[C@H]3O)cccc21 [Aloe-emodin-8-O-beta-D-glucopyranoside]	0.544
CCCCCCCCCCCCCCOc1ccc(C(=O)OCC(=O)N(C)CC(=O)OCC)o1 [Olumacostat Glasaretil]	0.812
CCCCCCCCCCCCCCCC(=O)NCCO [Palmidrol]	1.39
CCN(CC)CCCC(C)Nc1c2ccc(Cl)cc2nc2ccc(OC)cc12 (centres undefined) [Quinacrine dihydrochloride]	0.212
CN1CCN(C(=O)C2C(C(=O)O)[C@H]3CC[C@@H]2O3)CC1 (some centres undefined)	0.568
C[C@@H]1OCC2(CCN(c3cnc(Sc4ccnc(N)c4Cl)c(N)n3)CC2)[C@@H]1N	0.896
CCC(=O)O[C@]1(C(=O)SCF)[C@H](C)C[C@H]2[C@@H]3C[C@H](F)C4=CC(=O)C=C[C@]4(C)[C@@]3(F)[C@@H](O)C[C@@]21C [Fluticasone propionate]	1.34
COc1ccc(N(C(=O)Nc2c(C)cccc2C)c2cc(Nc3ccc(N4CCN(C)CC4)cc3)ncn2)c(OC)c1	0.915
COc1ccc(-c2cc(=O)c3c(O)c(OC)c(O)cc3o2)cc1OC [Eupatilin]	0.622
